Hits are enriched below; roughly 7.3% of the tested compounds scored in any of these assays.
NPC1 prom act – activates the NPC1 promoter; AID 485313; Huh7 NPC1 promoter luciferase reporter, 24 h; actives 2.4% (n = 320,000); Potency, µM (series often up to 9.22 µM), most hits filed as activators; further: nearly all actives have a fitted effect of over 60% in size
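In 1536-well qHTS, Huh7 cells harboring an NPC1 promoter–luciferase construct received compound for 24 h; activation was quantified by luminescence following luciferase reagent addition.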
FLuc modulator – firefly luciferase modulation, counter-screen for miR-21 project; Potency, µM (doses to about 57.5 µM), hits mostly inhibitors; purified FLuc, Km substrates, luminescence inhibition; P08659; actives 6.9% (n = 360,000); further: nearly all actives have a fitted effect of over 55% in size
Target sequence (P08659 whole entry, looked up): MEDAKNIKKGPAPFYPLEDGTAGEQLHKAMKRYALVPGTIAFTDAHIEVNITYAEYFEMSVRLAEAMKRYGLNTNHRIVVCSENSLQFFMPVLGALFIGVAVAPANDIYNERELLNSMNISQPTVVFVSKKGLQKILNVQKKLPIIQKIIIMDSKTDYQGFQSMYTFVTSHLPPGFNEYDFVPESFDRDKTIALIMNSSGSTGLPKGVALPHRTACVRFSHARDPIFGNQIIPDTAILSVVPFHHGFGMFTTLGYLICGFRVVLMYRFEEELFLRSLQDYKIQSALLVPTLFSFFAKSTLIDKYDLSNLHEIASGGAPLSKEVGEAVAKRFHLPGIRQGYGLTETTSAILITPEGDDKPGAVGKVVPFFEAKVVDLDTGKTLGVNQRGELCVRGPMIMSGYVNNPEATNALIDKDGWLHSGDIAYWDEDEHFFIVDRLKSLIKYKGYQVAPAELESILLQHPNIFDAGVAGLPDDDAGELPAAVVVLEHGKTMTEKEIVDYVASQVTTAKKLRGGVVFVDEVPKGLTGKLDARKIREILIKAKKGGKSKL
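Purified P. pyralis luciferase, 10 nM final, with Km-level 10 uM D-luciferin and 10 uM ATP in 50 mM Tris acetate pH 7.5, 10 mM Mg acetate, 0.01% Tween-20, 0.05% BSA; 6-point qHTS titration about 60 µM downward; luminescence read.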
ELG1 genotox – inducers of genotoxicity in HEK293T ELG1-luciferase cells. HEK293T ELG1-luciferase reporter, luminescence, 16 h. actives 1.3% (n = 330,000). Potency, µM (doses to about 46 µM), actives largely listed as activators; further: nearly all actives have a fitted effect of over 60% in size
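Luminescence read-out: rising ELG1-luciferase signal, reflecting elevated ELG1 protein under genetic stress, flags genotoxic compounds. Cells were treated for 16 hr at 37 °C before ONE-Glo detection.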
Rab9 promoter act – activators of Rab9 promoter; Huh7 Rab9 promoter-luciferase reporter, luminescence, 24 h; Potency, µM (top dose mostly 9.22 µM), actives largely listed as activators; actives 2.8% (n = 320,000); AID 485297; further: nearly all actives have a fitted effect of over 60% in size
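Huh7 reporter line, Rab9 promoter upstream of luciferase. Compound exposure 24 h at 37 °C in reduced-serum medium with 10% FBS. Read-out: luminescence.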
SMN2 splice up – increases expression of the SMN2 splice variant. actives 2.8% (n = 210,000). AID 1458. HEK293 SMN2-luciferase splicing reporter, luminescence, 30-36 h. Potency, µM (top dose mostly 46.1 µM), actives largely listed as activators; further: nearly all actives have a fitted effect of over 55% in size
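HEK293 cells carry an SMN2 […]–luciferase reporter in which exon 7 inclusion puts luciferase in frame. Cells were plated 10-12 h before compound addition, then incubated 30-36 h at 37C. ONE-Glo luminescence was read; sodium butyrate at 4.5 mM final served as control.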
Luc counter – Kinase-Glo luciferase inhibition (counter-screen) | Q27757 | Kinase-Glo luciferase, ATP luminescence, 8 min | actives 0.28% (n = 200,000) | Potency, µM (series often up to 38.3 µM), most hits filed as inhibitors; further: nearly all actives have a fitted effect of over 60% in size
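Inhibition of Kinase-Glo luciferase light generation was assessed at 10 uM ATP in pH 7.2 imidazole buffer, with luminescence measured after eight minutes at ambient temperature.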
Of the large screens only hits and unclear results are named; the others gave an inactive call. The call rests on the fitted dose curve; in most records, active means well fitted curve in the direction sought with a large enough effect; inconclusive means small, poorly fitted or top-dose-only effect, or another doubt; inactive means no such curve, though single readings can be large; an effect the other way counts as inactive or inconclusive.

O=C(CSc1cn(Cc2ccccc2)c2ccccc12)N1CCOCC1	NPC1 prom act inconclusive, FLuc modulator 24µM, ELG1 genotox 18µM, SMN2 splice up 13µM
COc1ccc(CCNC(=O)c2ccc3c(c2)sc2nc(-c4ccccc4)cn23)cc1OC	none (no result: NPC1 prom act, ELG1 genotox, Rab9 promoter act, SMN2 splice up, Luc counter)
O=C(Nc1cccc2ccccc12)N1CCOCC1	none
CCCCCC(=O)N/N=C/c1ccc([N+](=O)[O-])o1	none (no result: ELG1 genotox, SMN2 splice up, Luc counter)
COc1ccc(C(=O)COC(=O)CCCC(=O)Nc2ccc(C(C)=O)cc2)cc1	FLuc modulator 5.4µM (no result: NPC1 prom act, ELG1 genotox, Rab9 promoter act, Luc counter)
COc1cc(SC)ccc1C(=O)Nc1ccc2c(c1)OCCO2	NPC1 prom act inconclusive, FLuc modulator 0.536µM, ELG1 genotox inconclusive, Rab9 promoter act 0.891µM, SMN2 splice up 5.62µM
COCCCn1cnc2c(c1=O)c1nc3ccccc3nc1n2-c1ccccc1	none
CCCNC(=O)C(Cc1cccc(Cl)c1)NC(=O)c1ccccc1 (stereo not drawn)	none (no result: SMN2 splice up, Luc counter)
O=C(CSc1nc(-c2ccc(Cl)cc2)cs1)Nc1cccc([N+](=O)[O-])c1	FLuc modulator 9.53µM
COc1ccc(C(=O)NCC(=O)OCC(=O)c2ccc3c(c2)NC(=O)CO3)cc1OC	none
CC(=O)N(C)c1ccc(N=NC2C(=O)N(C(N)=S)N=C2C)cc1 (stereo not drawn)	NPC1 prom act 0.5µM, FLuc modulator 3µM, ELG1 genotox inconclusive (no result: SMN2 splice up, Luc counter)
CCc1cc2c(=O)c(-n3cnc4ccccc43)coc2cc1O	FLuc modulator inconclusive
Cc1cccc(N=C2N=C(N)c3ccccc32)c1	none
S=C(Nc1ccccc1Cl)N1CCC(c2ccccc2)C1 (stereo not drawn)	NPC1 prom act 3.5µM, FLuc modulator 24µM, ELG1 genotox inconclusive, Rab9 promoter act 2.8µM, SMN2 splice up 13µM
Cc1cc(C=C2C(=O)c3ccccc3C2=O)c(C)n1C	FLuc modulator 3µM, ELG1 genotox inconclusive, SMN2 splice up inconclusive
O=C(O)c1ccccc1C(=O)c1ccc(N2CCCC2)c([N+](=O)[O-])c1	FLuc modulator 24µM
CSc1nnc(N2C(=O)C(O)=C(C(=O)c3ccc(C)o3)C2c2ccc(C)cc2)s1 (stereo not drawn)	NPC1 prom act 0.631µM, FLuc modulator inconclusive, ELG1 genotox 1.3µM, Rab9 promoter act 0.794µM (no result: SMN2 splice up, Luc counter)
Cc1ccc(-c2cc(C(=O)NCCCn3ccnc3)c3ccccc3n2)s1	FLuc modulator 17µM
O=C(NNC(=S)Nc1ccccc1)c1ccc(O)cc1	NPC1 prom act 3.55µM, FLuc modulator inconclusive, ELG1 genotox inconclusive, Rab9 promoter act 3.55µM (no result: SMN2 splice up, Luc counter)
CCCCn1c(SCC(=O)Nc2cc(C)on2)nc2cc(S(N)(=O)=O)ccc21	none (no result: SMN2 splice up, Luc counter)
O=C(O)c1cc(NC(=O)c2ccccc2F)cc(NC(=O)c2ccccc2F)c1	none (no result: SMN2 splice up, Luc counter)
COc1cccc(NC(=S)N(CCCN2CCC(C)CC2)Cc2cccs2)c1	none
CCOC(=O)C1CCCN(C(=O)c2nn(-c3ccc(C)cc3)c(=O)c3c2c2ccccc2n3C)C1 (stereo not drawn)	none (no result: NPC1 prom act, ELG1 genotox, Rab9 promoter act, Luc counter)
O=C(O)CCC(=O)Nc1cccc(C(=O)Nc2ccc(Br)cc2)c1	FLuc modulator 23.9µM
CCOC(=O)CC(=O)c1[nH]c(C)c(C(=O)OCC)c1C	FLuc modulator inconclusive
O=C(CCC(=O)Nc1ccc(F)cc1)N/N=C/c1ccc(F)cc1	none (no result: SMN2 splice up, Luc counter)
Cc1ccc2c(c1)N=C(c1ccc(F)cc1)CO2	NPC1 prom act 4µM, FLuc modulator 4.3µM, ELG1 genotox inconclusive, Rab9 promoter act 3.2µM, Luc counter inconclusive
COc1cccc(CN(C)C(=O)c2cc(COc3c(F)cccc3F)on2)c1	none (no result: SMN2 splice up)
COc1ccc(/C=N/N=C2\SC(CC(=O)O)C(=O)N2c2ccccc2)c(OC)c1 (stereo not drawn)	FLuc modulator inconclusive
Cc1cc(C)c(S(=O)(=O)N2CCN=C2c2ccccc2)c(C)c1	none
COc1ccc(NC2=CC(c3ccc(F)cc3)N(c3ccc(OC)cc3)C2=O)cc1 (stereo not drawn)	none
Cc1ccsc1C(=O)NNC(=S)NC1CCCCC1	NPC1 prom act inconclusive, Rab9 promoter act inconclusive (no result: SMN2 splice up, Luc counter)
OCc1cn(-c2ccccc2)nc1-c1cc2ccccc2o1	NPC1 prom act 2.5µM, FLuc modulator 1.7µM, ELG1 genotox inconclusive, Rab9 promoter act 1.3µM, SMN2 splice up 7.9µM
